Assay results: PubChem BioAssay AID1159580 (chemical genetic matrix, 2015)
Among all 5,500 compounds or so, about 2,000 (36%) were called active. Roughly 18% stayed inconclusive and do not appear here. Rule as the data show it: active = normalized growth mostly below about 0.91 (no sharp cut-off); inconclusive = no clear call, values can overlap the other calls; inactive = mostly above about 0.92. This is one part of the list.

Experiment: chemical genetic growth profiling, strain panel (AID 1159580);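 also: tested at 20 µM; growth read once vehicle control cultures reached saturation at 30 °C; 1 = growth at the plate median or of vehicle wells; lower values mean less growth of the strain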
Conditions: growth OD

Measured: normalized growth

N#Cc1c(Cl)cccc1Cl
inactive: S. cerevisiae deletion strains, locus YJR075W, strain HOC1, active compounds read low 1.02 | S. cerevisiae deletion strains, locus YKL009W, strain mrt4, active compounds read low 1.02 | S. cerevisiae deletion strains, locus YKL068W, active compounds read low 1.01 | S. cerevisiae deletion strains, locus YKL085W, strain MDH1 (second series), active compounds read low 1.01 | S. cerevisiae deletion strains, locus YKL085W, strain MDH1, active compounds read low 1.01 | S. cerevisiae deletion strains, locus YKL160W, strain elf1, active compounds read low 0.981 | S. cerevisiae deletion strains, locus YKL190W, strain CNB1, active compounds read low 1.02 | S. cerevisiae deletion strains, locus YKR001C, strain vps1, active compounds read low 1.01 | S. cerevisiae deletion strains, locus YKR026C, strain gcn3, active compounds read low 0.982 | S. cerevisiae deletion strains, locus YKR091W, strain srl3, active compounds read low 0.978 | S. cerevisiae deletion strains, locus YLL001W, strain dnm1, active compounds read low 0.988 | S. cerevisiae deletion strains, locus YLL026W, active compounds read low 0.975 | S. cerevisiae deletion strains, locus YLL041C, strain sdh2, active compounds read low 0.977 | S. cerevisiae deletion strains, locus YLR027C, strain aat2, active compounds read low 0.959 | S. cerevisiae deletion strains, locus YLR039C, strain RIC1, active compounds read low 1.01 | S. cerevisiae deletion strains, locus YLR058C, strain SHM2, active compounds read low 1.02 | S. cerevisiae deletion strains, locus YLR102C, strain apc9, active compounds read low 1.01 | S. cerevisiae deletion strains, locus YLR113W, strain HOG1, active compounds read low 0.987 | S. cerevisiae deletion strains, locus YLR221C, strain rsa3, active compounds read low 0.971 | S. cerevisiae deletion strains, locus YLR258W, strain gsy2, active compounds read low 0.991 | S. cerevisiae deletion strains, locus YLR262C, strain YPT6 (second series), active compounds read low 0.999 | S. cerevisiae deletion strains, locus YLR262C, strain YPT6, active compounds read low 1.05 | S. cerevisiae deletion strains, locus YLR268W, strain sec22, active compounds read low 0.999 | S. cerevisiae deletion strains, locus YLR320W, strain mms22, active compounds read low 0.988 | S. cerevisiae deletion strains, locus YLR330W, strain CHS5, active compounds read low 1.01 | S. cerevisiae deletion strains, locus YLR342W, strain FKS1 (second series), active compounds read low 1.04 | S. cerevisiae deletion strains, locus YLR342W, strain FKS1, active compounds read low 0.978 | S. cerevisiae deletion strains, locus YLR357W, strain rsc2, active compounds read low 0.978 | S. cerevisiae deletion strains, locus YLR370C, strain arc18, active compounds read low 0.965 | S. cerevisiae deletion strains, locus YLR371W, strain rom2, active compounds read low 1.01 | S. cerevisiae deletion strains, locus YLR384C, strain iki3, active compounds read low 0.975 | S. cerevisiae deletion strains, locus YLR418C, strain cdc73, active compounds read low 1.01 | S. cerevisiae deletion strains, locus YML016C, strain PPZ1, active compounds read low 1.01 | S. cerevisiae deletion strains, locus YML032C, strain rad52, active compounds read low 1.02 | S. cerevisiae deletion strains, locus YML120C, strain ndi1, active compounds read low 0.988 | S. cerevisiae deletion strains, locus YML124C, strain tub3, active compounds read low 1.01 | S. cerevisiae deletion strains, locus YMR058W, strain fet3, active compounds read low 0.968 | S. cerevisiae deletion strains, locus YMR078C, strain ctf18, active compounds read low 1.02 | S. cerevisiae deletion strains, locus YMR125W, strain sto1, active compounds read low 0.974 | S. cerevisiae deletion strains, locus YMR129W, active compounds read low 1.01 | S. cerevisiae deletion strains, locus YMR205C, strain PFK2, active compounds read low 1.01 | S. cerevisiae deletion strains, locus YMR223W, strain ubp8, active compounds read low 1.01 | S. cerevisiae deletion strains, locus YMR231W, strain pep5, active compounds read low 0.982 | S. cerevisiae deletion strains, locus YMR263W, strain SAP30, active compounds read low 1.02 | S. cerevisiae deletion strains, locus YMR307W, strain GAS1, active compounds read low 1.01 | S. cerevisiae deletion strains, locus YNL067W, strain RPL9B, active compounds read low 1.01 | S. cerevisiae deletion strains, locus YNL071W, strain lat1, active compounds read low 0.985 | S. cerevisiae deletion strains, locus YNL128W, strain TEP1, active compounds read low 1.01 | S. cerevisiae deletion strains, locus YNL153C, strain GIM3, active compounds read low 1.01 | S. cerevisiae deletion strains, locus YNL183C, strain NPR1, active compounds read low 0.902 | S. cerevisiae deletion strains, locus YNL209W, strain ssb2, active compounds read low 0.995 | S. cerevisiae deletion strains, locus YNL233W, strain BNI4, active compounds read low 1.02 | S. cerevisiae deletion strains, locus YNL248C, strain rpa49, active compounds read low 0.971 | S. cerevisiae deletion strains, locus YNL250W, strain rad50, active compounds read low 1.02 | S. cerevisiae deletion strains, locus YNL271C, strain bni1, active compounds read low 1.02 | S. cerevisiae deletion strains, locus YNL298W, strain CLA4, active compounds read low 1.02 | S. cerevisiae deletion strains, locus YNL307C, strain MCK1, active compounds read low 1.01 | S. cerevisiae deletion strains, locus YNL322C, strain KRE1 (second series), active compounds read low 0.978 | S. cerevisiae deletion strains, locus YNL322C, strain KRE1, active compounds read low 1.01 | S. cerevisiae deletion strains, locus YNR049C, strain mso1, active compounds read low 0.958 | S. cerevisiae deletion strains, locus YNR052C, strain pop2, active compounds read low 1.02 | S. cerevisiae deletion strains, locus YOL006C, strain TOP1, active compounds read low 1.04 | S. cerevisiae deletion strains, locus YOL012C, strain htz1 1.37 | S. cerevisiae deletion strains, locus YOL147C, strain pex11, active compounds read low 1.01 | S. cerevisiae deletion strains, locus YOR001W, strain rrp6, active compounds read low 0.993 | S. cerevisiae deletion strains, locus YOR061W, strain CKA2, active compounds read low 1.01 | S. cerevisiae deletion strains, locus YOR069W, strain VPS5, active compounds read low 1 | S. cerevisiae deletion strains, locus YOR070C, strain gyp1, active compounds read low 0.991 | S. cerevisiae deletion strains, locus YOR080W, strain dia2, active compounds read low 0.963 | S. cerevisiae deletion strains, locus YOR083W, strain WHI5, active compounds read low 0.974 | S. cerevisiae deletion strains, locus YOR106W, strain vam3, active compounds read low 0.974 | S. cerevisiae deletion strains, locus YOR136W, strain idh2, active compounds read low 1.01 | S. cerevisiae deletion strains, locus YOR144C, strain elg1, active compounds read low 1.01 | S. cerevisiae deletion strains, locus YOR184W, strain ser1, active compounds read low 1.03 | S. cerevisiae deletion strains, locus YOR231W, strain MKK1, active compounds read low 0.966 | S. cerevisiae deletion strains, locus YOR265W, strain rbl2, active compounds read low 0.966 | S. cerevisiae deletion strains, locus YOR270C, strain vph1, active compounds read low 1.01 | S. cerevisiae deletion strains, locus YOR290C, strain snf2, active compounds read low 0.985 | S. cerevisiae deletion strains, locus YOR316C, strain cot1, active compounds read low 1.01 | S. cerevisiae deletion strains, locus YPL051W, strain arl3, active compounds read low 0.995 | S. cerevisiae deletion strains, locus YPL055C, strain LGE1, active compounds read low 1.05 | S. cerevisiae deletion strains, locus YPL078C, strain atp4, active compounds read low 0.984 | S. cerevisiae deletion strains, locus YPL106C, strain sse1, active compounds read low 0.975 | S. cerevisiae deletion strains, locus YPL240C, strain hsp82, active compounds read low 0.979 | S. cerevisiae deletion strains, locus YPL241C, strain CIN2, active compounds read low 1.01 | S. cerevisiae deletion strains, locus YPL256C, strain CLN2, active compounds read low 0.968 | S. cerevisiae deletion strains, locus YPR119W, strain clb2, active compounds read low 1.01 | S. cerevisiae deletion strains, locus YPR141C, strain kar3, active compounds read low 1.02 | S. cerevisiae deletion strains, locus YPR163C, strain tif3, active compounds read low 1.02 | S. cerevisiae deletion strains, locus YPR167C, strain met16, active compounds read low 1.02 | S. cerevisiae deletion strains, strain wtn01, active compounds read low 1.02 | S. cerevisiae strains, strain wild type, active compounds read low 1.01
